Our source for the growth inhibition values is PubChem BioAssay (NCI).

Compounds without any hit were thinned out: in the full panel of roughly 79,000, 15% have a hit. Unmarked numbers belong to inactive results. Active and inactive are the calls of the source. Cut-off read from the data, not from the text of the source: active = growth inhibition above about 70%; inactive = the rest.

Assay [1] is described as follows: NCI Yeast Anticancer Drug Screen. Data for the rad50 strain (AID 155).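 Note: 0% = growth of vehicle-only cultures of the same strain.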 The note with it: S. cerevisiae rad50 strain growth inhibition; at 50.0 µM; hits give high values. An outline of the steps:
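Readout: growth inhibition relative to vehicle-treated cultures. Compound exposure was carried out in a genetically defined yeast strain deficient in DNA damage repair.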

The nature of assay [2]: NCI Yeast Anticancer Drug Screen. Data for the mec2-1 strain (AID 157). The note with it: S. cerevisiae mec2-1 strain, at 50.0 µM, hits give high values. An outline of the steps: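 Vehicle-treated cultures served as reference for growth inhibition of compound-exposed mec2-1 yeast.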
Assay [3] is described as follows: NCI Yeast Anticancer Drug Screen. Data for the sgs1 mgt1 strain (AID 161).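 Note: 0% = growth of cultures given vehicle only.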 Conditions: S. cerevisiae sgs1 mgt1 strain, at 50.0 µM, hits give high values. An outline of the steps: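 Read-out: growth inhibition vs vehicle controls. Cells: mutant yeast strain deficient in DNA damage repair.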
A short description of assay [4]: NCI Yeast Anticancer Drug Screen. Data for the cln2 rad14 strain (AID 165).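 Note: 0% = growth equal to vehicle treated cultures.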 Conditions: S. cerevisiae cln2 rad14 strain, at 50.0 µM, hits give high values. An outline of the steps:
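Each compound was tested on cln2 rad14 yeast. Inhibition of growth was calculated against vehicle-exposed controls.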

A short description of assay [5]: NCI Yeast Anticancer Drug Screen. Data for the bub3 strain (AID 167). The note with it: S. cerevisiae bub3 mutant strain, at 50.0 µM, hits give high values. In a few lines:
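Readout: yeast growth inhibition, expressed relative to vehicle-only wells. The test organism is a mutant strain from a panel with lesions in DNA repair or checkpoint genes.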

Assay [6] can be described thus: NCI Yeast Anticancer Drug Screen. Data for the mlh1 rad18 strain (AID 175). Conditions: S. cerevisiae mlh1 rad18 strain growth inhibition; at 50.0 µM; hits give high values. An outline of the steps: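 Vehicle-treated cultures served as the reference for growth inhibition in a yeast strain carrying DNA damage repair alterations exposed to each compound.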

On to `COc1cccc(Nc2nc(NS(=O)(=O)c3cc(C)c(Cl)cc3S)n[nH]2)c1`, for which the growth inhibition in assay [1] is -7.6%; in assay [2], -2.3%; in assay [3], -6.25%; in assay [4], 7.95%; in assay [5], 16.1%; in assay [6] it was 15.8%.
With `Cc1ccc(N=C=S)cc1Cl`, the growth inhibition in assay [1] is 6.75%; in assay [2] it was 9.65%; in assay [3] it was 32.4%; in assay [4], 6.55%; in assay [5], 15.8%; in assay [6], 27.9%.
With `Cc1ccc(S(=O)(=O)N/N=C2\CCC3CC3CC\C2=N/NS(=O)(=O)c2ccc(C)cc2)cc1` (stereo not given), the growth inhibition in assay [1] was -0.85%; in assay [2], -4.4%; in assay [3] it was 0.6%; in assay [4], -9.1%; in assay [5], -2.7%; in assay [6] it was -5.75%.
`COc1cc(CNc2nc3c(NC(C)=O)cc(C(F)(F)F)cc3nc2-c2ccccc2)cc(OC)c1OC`: the growth inhibition in assay [1] was -16.1%; in assay [2], -15.8%; in assay [3], -32.3%; in assay [4] it was -4.35%; in assay [5] it was 10.8%; in assay [6], -10.3%.
For the compound `COc1ccc(OC)c(/C=C/c2ccc(NC(=O)Nc3ccccc3Cl)cc2)c1`, the growth inhibition in assay [1] was 10.8%; in assay [2] it was 2.3%; in assay [3] it was -7.9%; in assay [4] it was -39.1%; in assay [5] it was 1.2%; in assay [6] it was 13.8%.
On to `CSC(=S)n1nc(-c2ccccc2)c(N=Nc2cccc(Cl)c2Cl)c1-c1ccccc1`, for which the growth inhibition in assay [1] was 90.2% (active); in assay [2] it was 95.5% (active); in assay [3], 94% (active); in assay [4], 94.5% (active); in assay [5] it was 93% (active); in assay [6], 95.2% (active).
Take `CCNC(=O)NCN1CCOCC1`: the growth inhibition in assay [1] is 26.2%; in assay [2], -0.5%; in assay [3], 16.9%; in assay [4], 9.45%; in assay [5], 0.4%; in assay [6] it was 9%.
With `O=C(Cl)c1cc(-c2ccc(Cl)cc2)nc2c(-c3ccccc3)cccc12`, the growth inhibition in assay [1] was -4.05%; in assay [2], 9.15%; in assay [3], -9.4%; in assay [4], -38.5%; in assay [5], -0.35%; in assay [6] it was 8.5%.
Regarding `CC12CCC(=O)C=C1CCC1C2C(=O)CC2(C)C1CCC2(O)C(=O)Cn1c(=O)cc[nH]c1=O` (stereo not given), the growth inhibition is 10.1% in assay [1]; 7.75% in assay [2]; 25.6% in assay [3]; 11.8% in assay [4]; 0.3% in assay [5]; 7.65% in assay [6].
On to `O=C(/C=N\O)Nc1ccccc1O`, for which the growth inhibition was 2.6% in assay [1]; 4.3% in assay [2]; -24.4% in assay [3]; -11.6% in assay [4]; -5.15% in assay [5]; -1.9% in assay [6].
For `CN1C(=O)N(c2nc3ccccc3[nH]2)C(C)(C)C1=O`, the growth inhibition was 5.25% in assay [1]; 1.9% in assay [2]; -23.8% in assay [3]; -6.4% in assay [4]; 6.35% in assay [5]; 18.6% in assay [6].
`CC(=O)O[C@H]1CCN2C(=O)C=CC(OCc3ccccc3)C12` (stereo not given in full): the growth inhibition is 3.8% in assay [1]; -15.3% in assay [2]; 11.1% in assay [3]; 13.2% in assay [4]; -5.95% in assay [5]; 3.6% in assay [6].
With `Cc1cc(Cl)cc(CN(Cc2ccccc2)Cc2cc(Cl)cc(C)c2O)c1O`, the growth inhibition in assay [1] is 1.3%; in assay [2] it was -3.55%; in assay [3], 18.2%; in assay [4] it was 25.7%; in assay [5] it was 2%; in assay [6] it was -6.8%.
Consider `CC1COC(c2ccc(C(C)C)cc2)O1` (stereo not given), for which the growth inhibition was 7.5% in assay [1]; 0.35% in assay [2]; 0.25% in assay [3]; -8.9% in assay [4]; 0.55% in assay [5]; -4.4% in assay [6].
Regarding `CC(=O)CC1CCc2ccc3ccccc3c2C1c1cccc2ccccc12` (stereo not given), the growth inhibition is 2.35% in assay [1]; 8.2% in assay [2]; -6.85% in assay [3]; 26.4% in assay [4]; 2.4% in assay [5]; 25.4% in assay [6].
Take `S=C(NNC1=NCCN1)Nc1ccccc1`: the growth inhibition is -54% in assay [1]; -19.9% in assay [2]; -19.8% in assay [3]; 3.15% in assay [4]; -20.9% in assay [5]; -12.7% in assay [6].
Turning to `COC(=O)C1=C(O)C(C(=O)OC)[C@@]2(O)[C@@H](C(=O)OC)CC[C@@H]1[C@@H]2C(=O)OC` (stereo not given in full), the growth inhibition was -1.45% in assay [1]; -9.1% in assay [2]; -13.8% in assay [3]; 3% in assay [4]; -3.5% in assay [5]; 8.95% in assay [6].
With `COc1cc2cccc(NC(=O)c3cc(OC)c(OC)c(OC)c3Br)c2cc1OC`, the growth inhibition in assay [1] is 31.4%; in assay [2], 12.4%; in assay [3], 16.6%; in assay [4] it was 19.6%; in assay [5], 44.5%; in assay [6] it was 20.7%.
`S=C1NNC(=S)NN1`: the growth inhibition in assay [1] was 43.7%; in assay [2], 29.8%; in assay [3] it was 39.9%; in assay [4], 37.9%; in assay [5], 49.9%; in assay [6] it was 62.7%.
In the case of `COc1cc(NCCCN(CC(C)C)CC(C)C)c2ncccc2c1Cl`, the growth inhibition in assay [1] is 27.5%; in assay [2] it was 26.1%; in assay [3] it was 55%; in assay [4], 19.8%; in assay [5], 27.3%; in assay [6], 38.4%.
